# Screens deposited in PubChem BioAssay by National Center for Advancing Translational Sciences (NCATS).
# Rows were chosen to be rich in hits. Some 6.9% of all compounds tested hit in one or more screens of this group.
# MCF10A rereplic: induces DNA re-replication in MCF 10a normal breast cells | 350,000 compounds, 2.9% hits | AID 624296 | Potency, µM (top dose mostly 46.1 µM), for the others: top-dose activity, positive = re-replication, usual class: activators | MCF 10A DNA re-replication, Hoechst nuclear intensity, 48 h; further: potency means the concentration at half of the fitted maximal effect; % of control where 0% means no effect; nearly all actives have a fitted effect of over 50% in size
# SW480 rereplic: DNA re-replication induction in SW480 cells; AID 624297; SW480 DNA re-replication, Hoechst DNA content imaging, 48 h; Potency, µM (doses to about 46.1 µM), for inactives: at the highest dose re-replication activation, usual class: activators; 340,000 compounds, 1.8% hits; further: potency means the concentration at half of the fitted maximal effect; % of control where 0% means no effect; nearly all actives have a fitted effect of over 55% in size
#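 Treated cells incubate 48 hr (37 C, 5% CO2), are stained 40 min with Hoechst, and nuclear fluorescence is enumerated; a rise in nuclei with high DNA signal marks re-replication.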
# Giardia kill: kills Giardia lamblia; Giardia lamblia trophozoite viability; activity change, % at 7.66 µM, hits read low; 340,000 compounds, 0.15% hits; in the data active means activity change below about -80%; inconclusive means between about -30% and that limit;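 further: parasites exposed to compound for two days anaerobically before the ATP read; on the % scale 0 is the no-effect control and ±100 the full control effect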
#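 Giardia lamblia trophozoites (100 cells/well) were incubated with compounds for 48 h at 37 deg C under anaerobic conditions. Viability was read as ATP content by one-step luminescence after 15-30 min at room temperature.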
# Vif-A3F inh: Vif-A3F binding inhibition; HeLa A3F-eYFP + Vif (tagged APOBEC3F with the HIV-1 protein that degrades it), YFP fluorescence increase; Potency, µM (series often up to 46.1 µM), for the others: at the top dose activity, negative = active; 390,000 compounds, 0.2% hits; AID 602313; further: potency means the concentration at half of the fitted maximal effect; % of control where 0% means no effect; nearly all actives have a fitted effect of over 65% in size
#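 HeLa cells stably expressing Vif plus C-terminally eYFP-tagged A3F were seeded, incubated overnight at 37 deg C, dosed with compound, incubated overnight again at 37 deg C. Yellow fluorescence (Ex 488/Em 500-530) reported blocked Vif-mediated A3F-eYFP degradation.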
# Vif-APOBEC3G blk: Vif-A3G binding inhibition. Q9HC16. HeLa A3G-eYFP + Vif (tagged APOBEC3G with the HIV-1 protein that degrades it), YFP fluorescence, overnight. Potency, µM (series often up to 46.1 µM), for inactives: at the highest dose activity, negative = active, hits mostly inhibitors. 410,000 compounds, 0.076% hits; further: potency means the concentration at half of the fitted maximal effect; on the % scale 0 is the no-effect control and ±100 the full control effect; nearly all actives have a fitted effect of over 60% in size
# Target sequence (Q9HC16 whole entry, looked up): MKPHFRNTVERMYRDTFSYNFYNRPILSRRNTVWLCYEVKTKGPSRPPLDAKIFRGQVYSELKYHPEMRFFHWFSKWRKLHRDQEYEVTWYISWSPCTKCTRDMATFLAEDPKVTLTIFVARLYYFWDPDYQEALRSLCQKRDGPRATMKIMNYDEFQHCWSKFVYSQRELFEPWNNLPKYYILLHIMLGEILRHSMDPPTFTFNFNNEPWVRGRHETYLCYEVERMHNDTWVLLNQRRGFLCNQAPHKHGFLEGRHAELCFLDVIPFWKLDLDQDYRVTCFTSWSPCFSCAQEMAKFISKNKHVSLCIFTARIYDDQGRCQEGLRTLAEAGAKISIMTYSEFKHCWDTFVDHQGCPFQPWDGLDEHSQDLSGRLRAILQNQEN
#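 HeLa cells stably expressing Vif and C-terminally eYFP-tagged A3G, seeded overnight at 37 deg C, then exposed to compound by pintool overnight at 37 deg C. Rise in yellow fluorescence (Ex 488/Em 500-530, Acumen) marks blocked Vif-driven A3G degradation.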
# IL-1B inflam inh: inhibitors of inflammasome signaling (IL-1 beta secretion); AID 743279; activity change, % at 57.5 µM; THP-1 LPS/ATP IL-1B secretion, AlphaLISA, 16 h; stronger effect = lower value; 360,000 compounds, 4.7% hits; in the data active means activity change below about -50%; inconclusive means mostly about -30% to -49%; further: on the % scale 0 is the no-effect control and ±100 the full control effect
#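 Secreted IL-1B measured by AlphaLISA bead assay after 16 h compound exposure of THP-1 cells; compounds (final up to 57.5 uM) added 1 h before LPS (250 ng/mL) and ATP (1.25 mM) stimulation; lower signal means less secretion.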
# Numbers without * were called inactive; ? = inconclusive; / = not tested or not shown; ! = a repeat was not active; [ ] = dose if it differs, or a comment. Unless noted, the call rests on the fitted dose curve; in most records, active means well fitted curve in the direction sought with a large enough effect; inconclusive means small, poorly fitted or top-dose-only effect, or another doubt; inactive means no such curve, though single readings can be large; an effect the other way counts as inactive or inconclusive.
SMILES,MCF10A rereplic,SW480 rereplic,Giardia kill,Vif-A3F inh,Vif-APOBEC3G blk,IL-1B inflam inh
CNC(=O)c1ccsc1NC(=O)c1sc2ccccc2c1Cl,29µM*,?,-8,-3%,-1%,-1
CCOC(=O)c1c(NC(=O)c2cc(OCC)c(OCC)c(OCC)c2)sc2c1CCCCC2,/,/,/,-6%,-3%,/
COc1ccc(-n2nc(C(=O)NCCc3cccc(C)c3)c3c4ccccc4n(C)c3c2=O)cc1Cl,/,/,/,-20%,2%,/
NC(=NCCCCCCN=C(N)/N=C(\N)Nc1ccc(Cl)cc1)/N=C(\N)Nc1ccc(Cl)cc1,?,1.3µM*!,8,-7%,0%,-100*!
COc1ccc(-c2ccc(CCC(=O)O)n2-c2ccccc2OC)cc1,15µM*,18µM*,-13,-9%,?,82
C=CCn1c(=NC(=O)c2cccc(N3C(=O)CCC3=O)c2)sc2cccc(OC)c21,?,1%,22,8%,-7%,-99*
CN(C)CCCNc1oc(/C=C/c2cccs2)nc1S(=O)(=O)c1ccccc1,?,12µM*,15,-5%,4%,-13
COc1cccc(-c2ccc3c(N)c(C(=O)Nc4ccc(C)c(F)c4)sc3n2)c1,/,/,/,-7%,-4%,/
S=C1Cc2ccccc2C(c2ccc(Cl)cc2)N1 (centres undefined),16µM*,?,6,2%,-1%,30
Cc1cccc(NC(=O)CSc2nc3ccccc3nc2N2CCC(C)CC2)c1,/,/,/,1%,6%,/
CN(C)S(=O)(=O)c1ccc(C(=O)Nc2cccnc2)cc1,9%,-4%,-8,3%,0%,-19
CCCCN1C=CC(=C2C(=O)c3ccccc3C2=O)C=C1,-4%,-5%,-95*,-12%,-6%,-23
Cn1c(=O)oc2cc(S(=O)(=O)NC(Cc3ccccc3)C(=O)NCc3ccccc3Cl)ccc21 (centres undefined),/,/,/,6%,2%,/
N#CC1=C(N)Oc2cc(N)ccc2C1c1cc(Br)cs1 (centres undefined),?,16µM*,1,-9%,?,-66*
CCOc1cccc2c1OC1(C)CC2NC(=O)N1c1cccc(C(=O)N2CCN(c3ccccn3)CC2)c1 (centres undefined),-1%,-9%,0,5%,-7%,-66*
COc1ccc(-c2c(-c3cc(OC)cc(OC)c3)n(C)c3ccc(-c4ccc(S(N)(=O)=O)cc4)cc23)cc1,?,2%,9,-2%,-14%,-54*
O=C(Cc1cccs1)N/N=C\c1ccc([N+](=O)[O-])s1,?,4%,-85*,-10%,-5%,7
Cc1ccc(N(C(=O)c2nsc(Cl)c2Cl)C(C(=O)NC2CCCC2)c2ccc(O)cc2)cc1C (centres undefined),7%,16%,-1,-8%,-3%,-65*
CCc1cccc(C)c1NC(=O)C(CC)Sc1nc2ccncc2[nH]1 (centres undefined),/,/,/,3%,0%,/
CC(C)(C)c1ccc(NC(=O)CON=C(N)c2ccccc2)cc1,15%,0.29µM*,18,-26%,-6%,8
COc1ccc(/C=N/NC(=O)c2ccc(NC(=O)c3ccccc3Br)cc2)cc1,?,9%,19,2%,-8%,-56*
Cc1ccc(COc2ccc(CNCCCN3CCCCCC3=O)cc2)cc1,?,18µM*,-15,2%,5%,-64*
CCCCN1C=C(C(=O)OC)C(c2ccccc2Cl)C(C(=O)OC)=C1,7.3µM*,?,1,-3%,-2%,-18
O=C(C/C=N/OCc1c(Cl)cccc1Cl)c1ccc(Cl)cc1,23µM*,16%,6,5%,-9%,?
CCOC(=O)c1cc2c(=O)n3ccccc3nc2n(C(C)C)c1=NC(=O)c1cc2ccccc2o1,/,/,/,3%,0%,/
SMILES,MCF10A rereplic,SW480 rereplic,Giardia kill,Vif-A3F inh,Vif-APOBEC3G blk,IL-1B inflam inh
CCOC(=O)c1c(CN2CCN(C)CC2)n(-c2ccccc2)c2cc(Br)c(O)cc12,18%,?,4,-21%,1%,-12
Cc1cc2oc(C(=O)Nc3c(C(=O)Nc4ccccc4)oc4ccccc34)cc(=O)c2cc1C,/,/,/,-2%,3%,/
N#Cc1c(N)nc2c(c1-c1ccc(F)cc1)CCC2,13µM*,?,9,-23%,0%,-10
COc1cccc(CNC(=O)CN2C(=O)N(c3cccc(Cl)c3)S(=O)(=O)c3ccccc32)c1OC,/,/,/,0%,-1%,/
O=C(c1cc(Br)ccc1O)N(Cc1ccco1)Cc1cccs1,/,/,9,/,-7%,/
Cc1c(Cl)cccc1NC(=O)C(=O)NCC(c1cccnc1)N1CCN(c2ccccc2)CC1 (centres undefined),/,/,/,0%,7%,/
O=C(NC(c1ccc(-c2ccccc2)cc1)c1cnccn1)C1CCN(Cc2cccc(C(F)(F)F)c2)CC1 (centres undefined),/,/,/,/,-10%,-63*
NC(=O)c1c(NC(=O)CS(=O)(=O)c2ccc(Cl)cc2)sc2c1CCCC2,/,/,/,7%,2%,/
CCCC(=O)N1c2ccccc2C(=C2SC(C(=O)OC)=C(C(=O)OC)S2)C(=S)C1(C)C,-3%,3%[9.22 µM],-11,8%,-1%,6
COc1cc(-c2cc(O)c(-c3ccc4ccccc4n3)c(=O)[nH]2)cc(OC)c1OC,12µM*,21µM*,-2,11µM*,10µM*,4
COc1ccc(Nc2ncnc3ccccc23)c(OC)c1,-6%,-2%,-17,-8%,0%,45
O=c1oc2ccccc2nc1/C=C(\O)c1ccccc1,2%,-9%,5,13%,-8%,39
C#CCN(C[C@@H]1[C@@H](OC(=O)NCC2CCCCC2)[C@@H](OC(=O)NCC2CCCCC2)Cn2c(=O)ccc(=O)n21)S(=O)(=O)c1ccc(C)cc1,/,/,/,0%,?,-106*
O=C(CCl)Nc1cccc(S(=O)(=O)N2CCCCCC2)c1,?,13µM*,3,-6%,?,-102*
COc1ccc(-n2ncc(C(=O)NCCCN3CCCCC3)c2C2CCN(C(=O)OC(C)(C)C)CC2)cc1,/,/,/,1%,-6%,/
CS(=O)(=O)c1ncc(Cl)c(C(=O)N2CCN(c3cccc(Cl)c3)CC2)n1,/,/,?,8%,-12%,/
CCC(CC)CN1CCC(CN2CCNC(=O)C2=O)CC1,2.1µM*,-1%,57,5%,5%,-6
COc1cccc(CCNC(=O)c2cnc3sc(N4CCCC4)nn3c2=O)c1,/,/,/,-4%,4%,/
CC(C)(C)n1ncc2c(=O)n(CC(=O)NCc3ccccc3)cnc21,15µM*,21µM*,-8,-12%,?,27
COc1ccccc1CNc1nc(NCc2cnc(C)cn2)c2sccc2n1,/,/,/,/,-4%,26
CN1/C(=N\O)c2cccc3cccc1c23,18µM*,19%,-9,-4%,4%,-3
CC(=O)Nc1ccc(SCC(CC(C)C)N2CCN(CCc3ccccc3)CCC2=O)cc1 (centres undefined),/,/,6,/,1%,/
CCc1ccc(NC(=S)N2CCC(NC(=O)c3ccccc3OC)CC2)cc1,16%,-3%,11,-1%,-1%,-12
